# Measured values reported in PubChem BioAssay (NCATS).
# Records with an inconclusive call do not appear. Entries that show only a call come without a potency. Calls of active or inactive are those of the source. Unless noted, calls come from the whole dose curve; as a rule, active = well fitted inhibition curve with a large enough effect; inconclusive = small, poorly fitted or top-dose-only effect; inactive = flat fitted curve, though single readings scatter.
# Columns and labels:
# [1] = S16 Schwann cell PMP22 intronic element beta-lactamase assay (AID 624044; calls by dose curve; note: nearly all actives have a fitted effect of over 15% in size)
# In short: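 Beta-lactamase reporter under a PMP22 intronic regulatory element in stable S16 rat Schwann cells; 24 h compound exposure. 460 nm blue signal normalized between DMSO (0%) and potassium clavulanate, with 535 nm FRET tracking viability; curves classed by r2 and response.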
# AA1029 = experiment: qHTS profiling for inhibitors of Plasmodium falciparum proliferation (AID 504749); note: nearly all actives have a fitted effect of over 60% in size; note: potency is the fitted concentration of half-maximal effect; settings: P. falciparum in erythrocytes, SYBR Green DNA, 72 h; series mostly up to 12.8 µM
# In short: (§1)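 Fluorescence of SYBR Green-bound parasite DNA, read at 485/535 nm, served as the growth measure. Infected erythrocytes were cultured with compound 72 h; artemisinin (0.29 uM) and DMSO wells defined the normalization range.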
# CP194 = experiment: as above; settings: P. falciparum in erythrocytes, SYBR Green DNA, 72 h; series mostly up to 12.8 µM
# In short: as §1
# CP201 = experiment: as above; settings: P. falciparum in erythrocytes, SYBR Green DNA, 72 h; series mostly up to 12.8 µM
# In short: as §1
# CP252 = experiment: as above; settings: P. falciparum in erythrocytes, SYBR Green DNA, 72 h; series mostly up to 12.8 µM
# In short: as §1
# CP265 = experiment: as above; settings: P. falciparum in erythrocytes, SYBR Green DNA, 72 h; series mostly up to 12.8 µM
# In short: as §1
# CP268 = experiment: as above; settings: P. falciparum in erythrocytes, SYBR Green DNA, 72 h; series mostly up to 12.8 µM
# In short: as §1
# CP286 = experiment: as above; settings: P. falciparum in erythrocytes, SYBR Green DNA, 72 h; series mostly up to 12.8 µM
# In short: as §1
# CP291 = experiment: as above; settings: P. falciparum in erythrocytes, SYBR Green DNA, 72 h; series mostly up to 12.8 µM
# In short: as §1
# CP305 = experiment: as above; settings: P. falciparum in erythrocytes, SYBR Green DNA, 72 h; series mostly up to 12.8 µM
# In short: as §1
# CP325 = experiment: as above; settings: P. falciparum in erythrocytes, SYBR Green DNA, 72 h; series mostly up to 12.8 µM
# In short: as §1
# CP329 = experiment: as above; settings: P. falciparum in erythrocytes, SYBR Green DNA, 72 h; series mostly up to 12.8 µM
# In short: as §1
# DFO2036 = experiment: as above; settings: P. falciparum in erythrocytes, SYBR Green DNA, 72 h; series mostly up to 12.8 µM
# In short: as §1
# DIV17 = experiment: as above; settings: P. falciparum in erythrocytes, SYBR Green DNA, 72 h; series mostly up to 12.8 µM
# In short: as §1
# DIV30 = experiment: as above; settings: P. falciparum in erythrocytes, SYBR Green DNA, 72 h; series mostly up to 12.8 µM
# In short: as §1
# ICS = experiment: as above; settings: P. falciparum in erythrocytes, SYBR Green DNA, 72 h; series mostly up to 12.8 µM
# In short: as §1
# P93_24 = experiment: as above; settings: P. falciparum in erythrocytes, SYBR Green DNA, 72 h; series mostly up to 12.8 µM
# In short: as §1
# TAB109 = experiment: as above; settings: P. falciparum in erythrocytes, SYBR Green DNA, 72 h; series mostly up to 12.8 µM
# In short: as §1
# TAB113 = experiment: as above; settings: P. falciparum in erythrocytes, SYBR Green DNA, 72 h; series mostly up to 12.8 µM
# In short: as §1
# CP237 = experiment: as above; settings: P. falciparum in erythrocytes, SYBR Green DNA, 72 h; series mostly up to 12.8 µM
# In short: as §1
Structure (SMILES),Potency [1],Potency (AA1029),Potency (CP194),Potency (CP201),Potency (CP252),Potency (CP265),Potency (CP268),Potency (CP286),Potency (CP291),Potency (CP305),Potency (CP325),Potency (CP329),Potency (DFO2036),Potency (DIV17),Potency (DIV30),Potency (ICS),Potency (P93_24),Potency (TAB109),Potency (TAB113),Potency (CP237)
O=C(Nc1ccccc1)OC[C@H](CN1CCCCC1)OC(=O)Nc1ccccc1,inactive,inactive,inactive,inactive,inactive,inactive,inactive,inactive,inactive,inactive,inactive,inactive,inactive,inactive,inactive,inactive,inactive,inactive,inactive,–
CC(=O)O[C@]1(C(C)=O)CC[C@@H]2[C@@H]3C=C(C)C4=CC(=O)CC[C@@]4(C)[C@H]3CC[C@]21C,inactive,inactive,inactive,inactive,inactive,inactive,inactive,inactive,inactive,inactive,inactive,inactive,inactive,inactive,inactive,–,inactive,inactive,inactive,inactive
CC(=O)[C@@]1(O)CC[C@H]2[C@H]3C[C@@H](C)C4=CC(=O)C=C[C@]4(C)[C@@]3(F)[C@@H](O)C[C@]21C,inactive,inactive,inactive,inactive,inactive,inactive,inactive,inactive,inactive,inactive,inactive,inactive,inactive,inactive,inactive,–,inactive,inactive,inactive,inactive
CC1(C)O[C@@H]2C[C@H]3[C@H]4C[C@H](F)C5=CC(=O)CC[C@]5(C)[C@@H]4[C@H](O)C[C@]3(C)[C@]2(C(=O)CO)O1,inactive,inactive,inactive,inactive,inactive,inactive,inactive,inactive,inactive,inactive,inactive,inactive,inactive,inactive,inactive,inactive,inactive,inactive,inactive,inactive
CC[C@@H]1OC(=O)[C@H](C)[C@H](O[C@@H]2C[C@](C)(OC)[C@H](O)[C@H](C)O2)[C@H](C)[C@H](O[C@@H]2O[C@@H](C)C[C@@H](N(C)C)[C@@H]2O)[C@](C)(O)C[C@H](C)C(=NOCOCCOC)[C@H](C)[C@H](O)[C@]1(C)O,inactive,inactive,inactive,inactive,–,inactive,inactive,inactive,inactive,inactive,inactive,inactive,–,inactive,inactive,inactive,inactive,inactive,inactive,inactive
COc1cc(N)c(Cl)cc1C(=O)N[C@H]1CCN(CCCOc2ccc(F)cc2)C[C@H]1OC,inactive,–,–,–,–,3.98 µM (active),inactive,3.55 µM (active),–,–,–,–,–,–,–,–,–,–,–,–
CC(C)(C)NC[C@H](O)COc1cccc2c1CCC(=O)N2,inactive,inactive,inactive,inactive,inactive,inactive,inactive,inactive,inactive,inactive,inactive,inactive,inactive,inactive,inactive,inactive,inactive,inactive,inactive,inactive
CN1C(=O)C[C@H](c2ccccc2)C1=O,inactive,inactive,inactive,inactive,inactive,–,inactive,inactive,inactive,inactive,inactive,inactive,inactive,inactive,inactive,inactive,inactive,0.005 µM (active),–,–
CO[C@]1(NC(=O)C2SC(=C(C(N)=O)C(=O)O)S2)C(=O)N2C(C(=O)O)=C(CSc3nnnn3C)CS[C@H]21 (stereo not given in full),inactive,inactive,inactive,inactive,inactive,inactive,inactive,inactive,inactive,inactive,inactive,inactive,inactive,inactive,inactive,inactive,–,inactive,inactive,inactive
C[N+]12CCC(CC1)[C@@H](OC(=O)C(O)(c1ccccc1)c1ccccc1)C2,–,inactive,–,–,inactive,inactive,inactive,inactive,–,–,inactive,inactive,inactive,–,–,inactive,inactive,inactive,inactive,inactive
C=CCN1C(=CCO)[C@H]2C[C@H]3[C@@H]1CC[C@@]31c3ccccc3N3C=C4[C@@H]5N(/C=C/2[C@H]31)c1ccccc1[C@]51CC[C@H]2[C@H]1C[C@@H]4/C(=C/CO)N2CC=C,inactive,inactive,inactive,inactive,inactive,inactive,inactive,inactive,inactive,inactive,inactive,inactive,inactive,inactive,inactive,inactive,inactive,inactive,inactive,inactive
COc1ccc([C@@H]2CC(=O)c3c(O)cc(O[C@H]4O[C@@H](CO[C@H]5O[C@@H](C)[C@@H](O)[C@@H](O)[C@@H]5O)[C@@H](O)[C@@H](O)[C@@H]4O)cc3O2)cc1O,–,inactive,inactive,inactive,inactive,inactive,inactive,inactive,inactive,inactive,inactive,inactive,inactive,inactive,inactive,inactive,inactive,inactive,inactive,inactive
CNC[C@H](O)c1ccc(OC(=O)C(C)(C)C)c(OC(=O)C(C)(C)C)c1,inactive,inactive,inactive,inactive,inactive,inactive,inactive,inactive,inactive,inactive,inactive,inactive,inactive,–,inactive,–,inactive,inactive,inactive,inactive
CC(=O)N(C[C@@H](C)C(=O)O)c1c(I)cc(I)c(N)c1I,inactive,inactive,–,–,inactive,inactive,–,inactive,–,–,–,–,inactive,–,–,inactive,inactive,inactive,inactive,inactive
CCOC(=O)[C@H](CCc1ccccc1)N[C@@H](C)C(=O)N1[C@H](C(=O)O)C[C@H]2CCC[C@@H]21,inactive,inactive,inactive,inactive,inactive,inactive,inactive,inactive,inactive,inactive,inactive,–,inactive,inactive,–,inactive,inactive,inactive,inactive,inactive
CCC(=O)O[C@@H]1[C@H](C)O[C@H](O[C@H]2[C@@H](N(C)C)[C@H](O)[C@@H](O[C@@H]3[C@@H](CC=O)C[C@@H](C)[C@@H](O)/C=C\C=C/C[C@@H](C)OC(=O)C[C@@H](OC(=O)CC)[C@H]3OC)O[C@H]2C)C[C@]1(C)O,inactive,–,–,–,–,–,–,–,–,–,–,–,inactive,–,inactive,–,–,–,inactive,–
NS(=O)(=O)c1cc2c(cc1Cl)N[C@@H](CC1CCCC1)NS2(=O)=O,–,inactive,inactive,inactive,inactive,inactive,inactive,inactive,inactive,inactive,inactive,inactive,inactive,inactive,inactive,inactive,inactive,inactive,inactive,inactive
C=CCOc1ccccc1OC[C@H](O)CNC(C)C,inactive,inactive,inactive,inactive,inactive,inactive,inactive,inactive,inactive,inactive,inactive,inactive,inactive,inactive,inactive,inactive,inactive,inactive,inactive,3.16 µM (active)
CN(C)CCn1nnnc1SCC1=C(C(=O)O)N2C(=O)[C@@H](NC(=O)Cc3csc(N)n3)[C@@H]2SC1,inactive,inactive,inactive,inactive,inactive,–,inactive,inactive,inactive,inactive,inactive,inactive,–,–,–,2.51 µM (active),–,–,–,inactive
COC(=O)C1=C(C)NC(C)=C(C(=O)OC(C)C)[C@H]1c1cccc2nonc12,inactive,–,–,–,–,inactive,–,–,–,–,–,–,inactive,–,inactive,3.55 µM (active),inactive,–,–,–
O=C1O[C@H](CN2CCOCC2)CN1/N=C\c1ccc([N+](=O)[O-])o1,inactive,–,inactive,inactive,inactive,–,inactive,–,inactive,inactive,inactive,inactive,–,inactive,inactive,–,–,–,–,–
C[C@H](Oc1ccccc1)C(=O)N[C@@H]1C(=O)N2[C@@H]1SC(C)(C)[C@@H]2C(=O)O,inactive,inactive,inactive,inactive,inactive,inactive,inactive,inactive,inactive,inactive,inactive,inactive,inactive,inactive,inactive,inactive,inactive,inactive,inactive,inactive
NC(=O)N[C@H]1NC(=O)NC1=O,inactive,inactive,inactive,inactive,inactive,inactive,inactive,inactive,inactive,inactive,inactive,inactive,–,inactive,inactive,inactive,inactive,inactive,inactive,inactive
C[C@@H]1Cc2ccccc2N1NC(=O)c1ccc(Cl)c(S(N)=O)c1 (stereo not given in full),inactive,inactive,inactive,inactive,inactive,inactive,inactive,inactive,inactive,inactive,–,inactive,inactive,inactive,inactive,inactive,inactive,inactive,inactive,inactive
CC[C@H](CO)NCCN[C@@H](CC)CO,inactive,inactive,inactive,inactive,inactive,inactive,inactive,inactive,inactive,inactive,inactive,inactive,inactive,inactive,inactive,inactive,inactive,inactive,inactive,inactive
